DAX1 inh-1 = blocks DAX1 repression of SF-1 activated StAR promoter. HEK293T StAR-luciferase reporter, SF-1/DAX-1 repression relief. inhibition, % at 6.8 µM. 1.1% of 370,000 active. AID 652010;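 active = inhibition above the mean over all tested compounds plus 3 SD, cut at about 3.6% in these data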;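 also: 0% = DAX-1 cells with DMSO and 100% = cells lacking DAX-1 with DMSO; higher inhibition means more luminescence from relief of DAX-1 repression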
SMARCA2 act = SMARCA2 function activation, primary screen. MG213 cells, MMTV-luciferase reporter, dexamethasone, overnight. activation, % at 9.1 µM. 1% of 370,000 active; in the data active = activation above about 7.8%;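 also: 0% = vehicle wells and 100% = reference activator wells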
ssDAF12 agonist = activates DAF-12 receptor from parasite S. stercoralis; HEK293 ssDAF-12/GRIP1 lit1-tk-luc reporter, luminescence; % of 3 µM dafachronic acid response; activation, % at 6.8 µM; 1% of 370,000 active; AID 652126;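 active = activation above the mean over all tested compounds plus 3 SD, cut at about 0.9% in these data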;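 also: 0% = DMSO-only wells and 100% = 3 µM delta7-dafachronic acid wells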
hgDAF12 agonist = activates the H. glycines DAF-12 receptor ligand-binding domain; HEK293 GAL4-hgDAF12 UAS-luciferase reporter, agonist luminescence; normalized to butyrate control; activation, % at 6.8 µM; 1.8% of 370,000 active; AID 687014;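 active = activation above a cutoff set at the mean of all screened compounds plus 3 SD, cut at about 10% in these data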;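 also: 0% = DMSO wells and 100% = sodium butyrate wells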
DAX1 inh-2 = inhibitors of human orphan nuclear receptor DAX1 (NR0B1). inhibition, % at 6.75 µM. P51843. HEK293 Gal4-DAX1 luciferase reporter, luminescence. 0.99% of 340,000 active. AID 504766;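 active = inhibition above the mean over all tested compounds plus 3 SD, cut at about 4.2% in these data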;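 also: 0% = DAX1-transfected cells with DMSO and 100% = empty-vector control cells with DMSO; inhibition shows as a rise in luminescence from relieved DAX1 repression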
Target sequence (P51843 207-470 limits assumed): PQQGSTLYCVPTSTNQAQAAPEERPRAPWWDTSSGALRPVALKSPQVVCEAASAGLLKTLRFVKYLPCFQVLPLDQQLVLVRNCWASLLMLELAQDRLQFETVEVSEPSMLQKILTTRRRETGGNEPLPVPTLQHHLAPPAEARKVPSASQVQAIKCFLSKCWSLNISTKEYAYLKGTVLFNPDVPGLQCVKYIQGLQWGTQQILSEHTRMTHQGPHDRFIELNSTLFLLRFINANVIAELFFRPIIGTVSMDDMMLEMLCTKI
hcDAF12 agonist = H. contortus DAF-12 activation, primary screen | activation, % at 6.8 µM | HEK293 hcDAF-12 lit1-tk-luc reporter, luminescence; 0% DMSO, 100% Δ7-dafachronic acid | AID 652067 | 1.4% of 370,000 active;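 active = activation above the mean of all tested compounds plus 3 SD, cut at about 5.5% in these data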;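 also: 100% = response to 3 µM Δ7-dafachronic acid high control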
DAX1 inh confirm = confirmation of human DAX1 (NR0B1) inhibitors | HEK293T StAR-promoter luciferase reporter, SF-1/DAX-1 repression | shares compounds with DAX1 inh-1 | inhibition, % at 6.8 µM | 87% of 2,400 active;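 active = inhibition above the average of every tested compound plus 3 SD, cut at about 3.8% in these data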;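 also: 0% = DAX-1 cells with DMSO and 100% = no DAX-1 control cells with DMSO; active compounds raise luminescence by relieving repression of the StAR reporter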
SF1 AF2mut Luc = nonselective inhibitor or artifact in SF-1 mutant DAX1 counter-screen; inhibition, % at 6.8 µM; 78% of 2,400 active; shares compounds with DAX1 inh-1; HEK293 StAR-luciferase, SF-1 AF2 mutant, luminescence;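 active = inhibition above the mean of all tested compounds plus 3 SD, cut at about 3% in these data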;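 also: 0% = DAX-1 transfected cells with DMSO and 100% = cells without DAX-1 with DMSO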
* marks the source's active call; other numbers are inactive results; · = no result shown. Sampled rows, rich in hits. Any-hit rate of the full collection: about 4.8%.

SMILES | DAX1 inh-1 | SMARCA2 act | ssDAF12 agonist | hgDAF12 agonist | DAX1 inh-2 | hcDAF12 agonist | DAX1 inh confirm | SF1 AF2mut Luc
Cc1cccc(NC(=O)Cc2ccc(-c3ccccc3)cc2)n1 | 1 | -1 | 0 | 2 | 0 | -2 | · | ·
O=C(CCS(=O)(=O)c1ccccc1)NC1CCCCC1 | 4.7* | 1 | -1 | 3 | 0 | 0 | 5.8* | 4.0*
O=C1Nc2ccccc2N(C(=O)c2ccc(-c3ccccc3)cc2)C1c1nc2ccccc2[nH]1 (stereo unspecified) | 20* | 2 | 1 | 26* | · | 9.1* | 8.2* | 4.8*
CN1CCN(C(=O)c2cc(COc3ccccc3)on2)[C@@H](c2ccccc2)C1 | 5.8* | 6 | 1.1* | 11* | 1 | 4 | 6.0* | 2
Cc1nc(NC(=O)c2ccccc2O)sc1C | 1 | 3 | -1 | 5 | 3 | 1 | · | ·
CCOc1ccc(CCN2C(=S)N([C@@H](CC(C)C)CN3CCCC3CN3C(=S)NC[C@@H]3CC(C)C)C[C@@H]2Cc2ccccc2)cc1 (stereo partly specified) | 4.8* | 1 | -1 | -2 | 1 | -1 | -2 | -2
O=C(Nc1nc2c(s1)CCCC2)Oc1ccccc1 | 0 | 3 | -1 | 1 | 1 | 0 | · | ·
COC(=O)c1ccc2c(c1)c(C#Cc1ccccc1)c(-c1ccccc1)n2C | 4.7* | 5 | -1 | 7 | 0 | 2 | 2 | 2
O=C(O)CCN1C(=O)/C(=C/c2ccc(F)cc2F)SC1=S | · | · | 1 | 0 | · | 0 | · | ·

From PubChem
